Lamin A splicing: qHTS Assay for Modulators of Lamin A Splicing; HeLa LMNA splicing GFP/RFP minigene ratio, 48 h; Potency, µM (top dose mostly 46.1 µM), without a hit: at the highest dose ratio change, negative = inhibition, usual class: inhibitors; 0.01% of 200,000 active; active = well fitted inhibition curve with a large enough effect in the signal ratio, with a control signal flat, not every such curve was filed as active; inconclusive = small, poorly fitted or top-dose-only effect, or effect the other way, or a change in a side signal; the % refers to the signal ratio; also: potency is read from the fitted curve at half-maximal effect
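S3 HeLa stable clones carrying a lamin A-EGFP splicing minigene plus DsRed2 were seeded at 600 cells/well in Opti-MEM with 2% FBS, pin-dosed and incubated 48 h at 37°C. Acumen cytometry (488 nm) gave the GFP/RFP total-intensity ratio.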
PNC inhibitor: High Content Assay for Compounds that inhibit the Assembly of the Perinucleolar Compartment. PC3M PTB-GFP, PNC prevalence imaging, 16 h; active compounds read low. activity change (PNC), negative = inhibition, % at 10 µM. 3.1% of 140,000 active. AID 2417, 2010;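 active = readout at or below -70, meaning at least 70% loss of cells showing the perinucleolar compartment, a nuclear body marking cancer cells; inconclusive = readout between -30 and a set limit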;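 also: plate controls were DMSO wells for no effect and camptothecin positive control wells for full effect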
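Read-out is percentage of cells bearing a perinucleolar compartment, from automated 20x imaging of fixed, Hoechst-stained PC3M PTB-GFP cells. Cells were seeded 4 h, then exposed 16 h to compound (23 nl of library stock) in duplicate plates.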
IMPase cell inh: qHTS Assay for Identifying the Cell-Membrane Permeable IMPase Inhibitors | Inositol monophosphatase 1 (Rattus norvegicus), P97697 | CHO-M1 cells, IP1 accumulation, HTRF TR-FRET ratio | inhibition (IP1 accumulation), % at 46.1 µM | 120,000 tested, under 10 active | AID 901, 2007; active = well fitted curve in the direction sought with a large enough effect in the signal ratio, not every such curve was filed as active; inconclusive = small, poorly fitted or top-dose-only effect, or a change in a side signal; inactive = no such curve, though single readings can be large or run the other way; the % refers to the signal ratio;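 also: cells stimulated with carbachol in lithium chloride buffer; plate controls were DMSO basal wells for no effect and reference inhibitor wells for full effect; higher means more IMPase inhibition seen as more IP1 and lower FRET ratio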
Target sequence (P97697 whole entry, looked up): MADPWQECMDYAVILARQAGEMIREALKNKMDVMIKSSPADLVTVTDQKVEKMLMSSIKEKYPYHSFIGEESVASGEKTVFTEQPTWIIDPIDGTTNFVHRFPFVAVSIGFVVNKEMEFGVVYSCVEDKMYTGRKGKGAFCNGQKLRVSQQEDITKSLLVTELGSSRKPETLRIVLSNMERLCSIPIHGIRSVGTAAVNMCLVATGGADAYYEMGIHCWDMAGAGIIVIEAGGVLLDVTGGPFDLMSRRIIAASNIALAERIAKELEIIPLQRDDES
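Carbachol-driven Gq signalling in CHO-M1 cells (2000/well) generates IP1. Compounds that block IMPase raise IP1 and so reduce the FRET signal from Eu-anti-IP1 and d2-IP1 after a 10 min room-temperature lysis.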
Numbers without * were called inactive; ? = inconclusive; nt = not tested or not shown; [ ] = remark or other dose. Only a selection was taken, and hits are over-represented in it overall. Unless noted, % is scaled to controls: 0 for no effect and ±100 for the full control effect.

SMILES	Lamin A splicing	PNC inhibitor	IMPase cell inh
CCCCN1CCc2c([nH]c3ccc(C)cc23)C1=O	7%	-100*	1
Cc1cc(C)n(C(CC(=O)N2CCc3ccccc3C2)C(=O)O)n1 (stereo not given)	0%	-127*	6
N#Cc1cn(CCCOc2ccccc2)c2ccccc12	-4%	8	12
CCC(=O)N1CCc2cc(Br)cc(S(=O)(=O)CCC(=O)NCc3ccco3)c21	0%	-119*	2
Cc1onc(-c2c(Cl)cccc2Cl)c1C(=O)NC(C)(C)CO	5%	0	13
C=C(C)Cn1c(=O)c2c(nc3n2CCN3c2ccc(F)cc2)n(C)c1=O	2%[46 µM]	nt	nt
O=C(CNC(=O)c1cccs1)NCC(=O)OCc1c(Cl)cccc1Cl	3%	81	1
CCOC(=O)C1=C(CS(=O)(=O)c2ccc(F)c(C)c2)NC(=O)NC1c1ccc(O)c(O)c1 (stereo not given)	-6%	?	-6
COc1ccc(CCNC(=O)C(=O)NCC(c2ccco2)S(=O)(=O)c2ccc(C)cc2)cc1 (stereo not given)	26%[46 µM]	nt	nt
Cc1nn(Cc2ccc(Cl)cc2)c(C)c1NC(=O)Cn1nc([N+](=O)[O-])c(Cl)c1C	?	1	-2
Cc1ccc(C(=O)NC(=S)Nc2cc(-c3nc4ccccc4s3)ccc2C)cc1	11%[0.0737 µM]	-109*	-1
CCCn1nc(C(=O)OCC(=O)c2c(N)n(C)c(=O)n(C)c2=O)c2ccccc2c1=O	-9%[46 µM]	nt	nt
COCCn1c(SCC(=O)N2CCCc3ccccc32)nc2c(c1=O)SC(C)C2 (stereo not given)	-10%	-108*	5
Cc1ccc(Cl)cc1N1CCN(C(=O)C2CCN(c3nnc(-n4cccc4)s3)CC2)CC1	?	?	9
COc1ccc(NC(=O)CSc2ncc(-c3ccc(Cl)cc3)[nH]2)cc1OC	nt	nt	12
CC(=O)OCC#CCSc1nnc(-c2cccc(Br)c2)o1	nt	nt	6
O=C(CCN1C(=O)c2ccc([N+](=O)[O-])cc2C1=O)Nc1cccc(O)c1	-8%	?	-10
CCCC12CN3CCN(CC(C3)/C1=N\NC(=O)c1ccc(C(C)(C)C)cc1)C2	-12%	-26	-2
COCCN(C(=O)COc1ccc(Cl)cc1)c1nnc(-c2cccnc2)s1	-6%	-100*	?
CC(=O)Nc1c(Br)cc(N2C(=O)CCC2=O)cc1Br	-9%	21	3
Nc1nc(CN2CCN(c3ccccc3F)CC2)nc(Nc2ccccc2)n1	?	?	-5
CCCSc1cc(N2CCN(C)CC2)nc(-c2ccc(OC)cc2)n1	-7%	-81*	4
COc1ccc(CCNC(=O)C2CCN(S(=O)(=O)c3cc(OC)ccc3OC)CC2)cc1	-12%	-83*	-1
O=S(=O)(c1ccc(-c2nnc(SCc3ccccc3)o2)cc1)N1CCCC1	6%	3	-5
Cc1cc(NC(=O)CSc2nc3ccccc3c(=O)n2C2CCCC2)no1	13%	-83*	7
SMILES	Lamin A splicing	PNC inhibitor	IMPase cell inh
CC(=O)c1ccc(NC(=O)C2CCCN(S(=O)(=O)c3cn(C)cn3)C2)cc1 (stereo not given)	-11%[46 µM]	nt	nt
CCN=C1SC(C(=O)Nc2ccccc2)CC(=O)N1CC (stereo not given)	-7%	-85*	4
O=S(=O)(c1cccc(C(F)(F)F)c1)N1CCN(C(=S)NCc2ccco2)CC1	-11%	-109*	nt
O=C(Nc1ccc(-c2noc(CCc3ccccc3)n2)cc1)c1ccco1	-14%	-89*	2
COc1ccc2nc(Nc3nc(CSc4nc5ccccc5[nH]4)cc(=O)[nH]3)nc(C)c2c1	?	3	nt
COc1ccc(CCC(=O)NC2CC(=O)N(c3ccc(F)cc3)C2)cc1 (stereo not given)	-2%[46 µM]	nt	nt
COc1cc(NC(=O)c2nc3cc(C)c(C)cc3n(C)c2=O)cc(OC)c1OC	nt	nt	-5
COc1ccc(Nc2nc(N)nc(CSc3nnc(N)s3)n2)cc1	3%	-96*	0
Cc1ccc(-c2cc(C(=O)N3CCCc4ccccc43)c3ccccc3n2)cc1	?	?	9
Cc1nc2ccccc2n1CC(=O)NN	17%[46 µM]	nt	nt
Cc1cccc(N2CCN(S(=O)(=O)c3ccc(F)c(C(=O)Nc4ccc(C(C)C)cc4)c3)CC2)c1C	-15%[46 µM]	nt	nt
O=C(CCc1ccccc1)Nc1ccc2c(c1)OCCO2	9%	-15	-1
COc1ccc(C2=C(C)C(N3CCC(C(=O)NCc4ccc(C)o4)CC3)=NS2(=O)=O)cc1	-2%[46 µM]	nt	nt
COC(=O)C1=C(Cn2cnc3ccccc32)NC(=O)NC1c1cc(C)ccc1C (stereo not given)	-13%	-103*	17
Cc1ccc(NC(=O)CN2C(=O)CCc3cc(S(=O)(=O)N4CCCCC4)ccc32)cc1N(C)C	-8%[46 µM]	nt	nt
